Measured values reported in PubChem BioAssay (NCATS).
Inconclusive results are not listed. Active and inactive are the calls of the source. Calls come from the whole dose curve; as a rule, active = well fitted inhibition curve with a large enough effect; inconclusive = small, poorly fitted or top-dose-only effect; inactive = flat fitted curve, though single readings scatter.

Tests used:
Test in all cases: qHTS profiling for inhibitors of Plasmodium falciparum proliferation (AID 504749); note: nearly all actives have a fitted effect of over 60% in size
Settings in all cases: P. falciparum in erythrocytes, SYBR Green DNA, 72 h; series mostly up to 28.7 µM
CP335 = tested on: CP335
Method in brief: (§1)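 Three-day growth assay of blood-stage parasites in erythrocytes (0.3% parasitemia, 2.5% hematocrit) at 37 C, 5% CO2, quantified by SYBR Green DNA staining after overnight detergent lysis.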

DFO2036 = tested on: DFO2036
Method in brief: as §1

DIV14 = tested on: DIV14
Method in brief: as §1

DIV17 = tested on: DIV17
Method in brief: as §1

DIV30 = tested on: DIV30
Method in brief: as §1

Dd2 = tested on: Dd2
Method in brief: as §1

ECU = tested on: ECU
Method in brief: as §1

FAB9 = tested on: FAB9
Method in brief: as §1

GB4 = tested on: GB4
Method in brief: as §1

HB3 = tested on: HB3
Method in brief: as §1

Measured: Potency

Cc1ncc(C[n+]2csc(CCOP(=O)(O)O)c2C)c(N)n1
inactive: all assays above

C[C@H](CCC(=O)O)[C@H]1CC[C@H]2[C@@H]3CC[C@@H]4C[C@H](O)CC[C@]4(C)[C@H]3C[C@H](O)[C@]12C
inactive: all assays above

CC(C)CCC[C@@H](C)[C@H]1CC[C@H]2[C@@H]3CC[C@@H]4C[C@H](O)CC[C@]4(C)[C@H]3CC[C@]12C
inactive: all assays above

O=P(O)(O)OC[C@H](O)CO
inactive: all assays above

CCN(CC)CCOc1ccc2nc(N(C)C)sc2c1
inactive: all assays above

CC1(O)CCC(C(C)(C)O)CC1 (stereo not given)
inactive: all assays above

O=C(/C=C/c1cccc(F)c1)NC1CC1
inactive: all assays above

Nc1ncnc2c1ncn2[C@H]1CC[C@@H](CO)O1
inactive: all assays above

CC1=CCC2CC1C2(C)C (stereo not given)
inactive: all assays above

CCC(C)[C@@H](N)C(=O)O (stereo not given in full)
inactive: all assays above

CC(=O)N[C@@H]1C(O[C@H]2O[C@H](C(=O)O)C(O)[C@H](O)[C@H]2O)[C@H](O)[C@@H](CO)O[C@H]1O[C@@H]1C(C(=O)O)O[C@@H](O[C@H]2[C@H](O)[C@@H](CO)OC(O)[C@@H]2NC(C)=O)[C@H](O)[C@H]1O (stereo not given in full)
inactive: all assays above

CC12CCC(C1)C(C)(C)C2=O (stereo not given)
inactive: all assays above

Nc1nccs1
inactive: all assays above

FCOC(C(F)(F)F)C(F)(F)F
inactive: all assays above

CC1=CC(=O)NS(=O)(=O)O1
inactive: all assays above

O=C1N=C2SCCN2C(=O)C1Cc1ccc(Cl)cc1 (stereo not given)
inactive: all assays above

COC1=C(OC)C(=O)C(C/C=C(\C)CC/C=C(\C)CC/C=C(\C)CC/C=C(\C)CC/C=C(\C)CC/C=C(\C)CC/C=C(\C)CC/C=C(\C)CC/C=C(\C)CCC=C(C)C)=C(C)C1=O
inactive: all assays above

CCCCCCCCCCCCCCCCCC(=O)OCC(C)O (stereo not given)
inactive: all assays above

CC/C=C\C/C=C\C/C=C\C/C=C\C/C=C\CCCC(=O)O
inactive: all assays above

C=C(C)C1CC=C(C)CC1 (stereo not given)
inactive: all assays above

CC12CCC(C[N+](C)(CCC[N+](C)(C)C)C1)C2(C)C (stereo not given)
inactive: all assays above

FC(F)(F)COCC(F)(F)F
inactive: all assays above

O=C(O)c1ccc(OCCn2ccnc2)cc1
inactive: all assays above
